Results filed as inconclusive are left out. A number with no mark means an inactive call. Active and inactive are the calls of the source. Calls come from the whole dose curve; tested in HEK293 reporter line.
Assay: qHTS for Inhibitors of the Functional Ribonucleoprotein Complex (vRNP) of Lassa (LASV) Arenavirus: LASV Primary Screen - GLuc reporter signal (AID 1347082); note: nearly all actives have a fitted effect of over 60% in size
Conditions: LASV minigenome vRNP, Gaussia luciferase reporter; series mostly up to 57.5 µM; activity change, negative = inhibition: at the top concentration
% is set by controls: 0 for no effect and ±100 for the full control effect; potency is the fitted concentration of half-maximal effect.

Q: With `CC(C)c1oc(=O)cc2c1[C@@H](O)[C@H]1OC(=O)[C@@]3(C)CC[C@@H](O)[C@@]2(C)C13` (stereo not given in full) as the compound, how does the Potency read?
A: 5.62 µM (active)

Q: For `CC(=O)O[C@H]1C(=O)[C@@]2(C)C([C@H](OC(=O)c3ccccc3)[C@]3(O)C[C@H](O)C(C)=C1C3(C)C)[C@]1(OC(C)=O)CO[C@@H]1C[C@H]2O` (stereo not given in full), which “activity change, negative = inhibition” value is on record?
A: -19.8%

Q: For `CC(=O)O[C@@]12CO[C@@H]1C[C@H](OC1OCC(O)C(O)C1O)[C@@]1(C)C(=O)[C@H](O)C3=C(C)[C@@H](OC(=O)[C@H](O)[C@@H](NC(=O)c4ccccc4)c4ccccc4)C[C@@](O)([C@@H](OC(=O)c4ccccc4)C12)C3(C)C` (stereo not given in full), which “activity change, negative = inhibition” value is on record?
A: 8.54%

Q: With `CC[C@H]1OC(=O)[C@H](C)[C@@H](O[C@H]2C[C@@](C)(OC)[C@@H](O)[C@H](C)O2)[C@H](C)[C@@H](O[C@@H]2O[C@H](C)C[C@H](N(C)C)[C@@H]2O)[C@](C)(OC)C[C@@H](C)C(=O)[C@H](C)[C@@H](O)[C@]1(C)O` as the compound, how does the “activity change, negative = inhibition” value read?
A: -5.45%

Q: For `Oc1ccc([C@@H]2Oc3ccc(O)cc3[C@@H]3CCC[C@@H]32)cc1`, which “activity change, negative = inhibition” value is on record?
A: -37%

Q: For `C[C@H]1CCC[C@@H](O)CCC/C=C/c2cc(O)cc(O)c2C(=O)O1`, which “activity change, negative = inhibition” value is on record?
A: -33.2%

Q: For `CCCNC(=O)[C@H]1O[C@H]1C(=O)N[C@H](C(=O)N1CCC[C@@H]1C(=O)OC)C(C)CC` (stereo not given in full), which Potency is on record?
A: 27.3 µM (active)

Q: With `C=C1C(=O)[C@@]23[C@H](O)C[C@@H]4C(C)(C)CC[C@H](O)[C@]4(C)[C@@H]2C[C@H](O)[C@@H]1[C@H]3O` as the compound, how does the Potency read?
A: 8.91 µM (active)

Q: For `COc1ccc([C@@H]2CC(=O)c3c(O)cc(O[C@@H]4O[C@H](CO)[C@@H](O)[C@H](O)[C@H]4OC4O[C@@H](C)[C@H](O)[C@@H](O)[C@H]4O)cc3O2)cc1O` (stereo not given in full), which “activity change, negative = inhibition” value is on record?
A: -0.678% [at 24.7 µM]

Q: For `CC1=CC(C)CC(C)OC(=O)CC(c2ccc(O)cc2)NC(=O)C(Cc2c(Br)[nH]c3ccccc23)N(C)C(=O)C(C)NC(=O)C(C)C1` (stereo not given), which “activity change, negative = inhibition” value is on record?
A: -14.2%

Q: Which Potency does the source give for `O=C1C=CC(O)(c2cc(=O)c3c(O)cc(O)cc3o2)C=C1` here?
A: 17.8 µM (active)

Q: For `O=c1c(-c2ccc(O)cc2)coc2c(C3OC(CO)C(O)C(O)C3O)c(O)ccc12` (stereo not given), which “activity change, negative = inhibition” value is on record?
A: 2.29%

Q: With `C=C1C(=O)O[C@@H]2C[C@@H](C)[C@H]3C=CC(=O)[C@]3(O)C[C@@H]12` as the compound, how does the “activity change, negative = inhibition” value read?
A: -25.8%

Q: For `CC(=O)c1ccc[nH]1`, which “activity change, negative = inhibition” value is on record?
A: -19.6% [at 115 µM]

Q: With `CO[C@H]1O[C@@H]2O[C@@]3(C)CC[C@@H]4[C@@H](C)CC[C@@H]([C@H]1C)[C@@]24OO3` as the compound, how does the “activity change, negative = inhibition” value read?
A: -8.89%

Q: With `C/C=C(\C)C(=O)N[C@@H](c1ccccc1)[C@@H](O)C(=O)O[C@H]1C[C@@]2(O)[C@@H](OC(=O)c3ccccc3)C3[C@](C)(C(=O)[C@H](O)C(=C1C)C2(C)C)[C@@H](O)C[C@H]1OC[C@@]31OC(C)=O` (stereo not given in full) as the compound, how does the “activity change, negative = inhibition” value read?
A: -37.7%

Q: For `CC(C)c1c(C(=O)Nc2ccccc2)c(-c2ccccc2)c(-c2ccc(F)cc2)n1CC[C@H](O)C[C@@H](O)CC(=O)O`, which “activity change, negative = inhibition” value is on record?
A: -29.4%

Q: Which Potency does the source give for `Oc1ccc(C2CCN(c3ccnc4ccccc34)CC2)cc1O` here?
A: 15.3 µM (active)

Q: Which “activity change, negative = inhibition” value does the source give for `CN(C(=O)c1ccc(F)cc1C(F)(F)F)C1CCN(c2nnc(-c3ccnn3C)c3ccccc23)CC1` here?
A: -27.1%

Q: With `COC(=O)C1CC23C=CCN4CCC5(c6ccccc6NC15C2C)C43` (stereo not given) as the compound, how does the “activity change, negative = inhibition” value read?
A: -31.1%

Q: Which “activity change, negative = inhibition” value does the source give for `O=C1NC(=O)C(=Cc2ccc3c(c2)OC(F)(F)O3)S1` here?
A: -25%

Q: Which “activity change, negative = inhibition” value does the source give for `O=C(/C=C/c1ccccc1)NCCc1ccccc1` here?
A: -1.92%

Q: With `COC(=O)C1C2CC3c4[nH]c5cc(OC)ccc5c4CCN3CC2CC(O)C1OC` (stereo not given) as the compound, how does the “activity change, negative = inhibition” value read?
A: 13%

Q: For `CON=C(C(=O)N[C@@H]1C(=O)N2C(C(=O)O)=C(CSC(=O)c3ccco3)CS[C@H]12)c1csc(N)n1`, which “activity change, negative = inhibition” value is on record?
A: -3.53%

Q: Which Potency does the source give for `CC(C)OC(=O)CCCC=CC[C@@H]1[C@H](C=C[C@@H](O)COc2cccc(C(F)(F)F)c2)[C@H](O)C[C@@H]1O` here?
A: 38.5 µM (active)

Q: With `CC(=O)O[C@@H]1CC[C@@]2(C)[C@H](C1)[C@H](OC(C)=O)C[C@@H]1[C@@H]2C[C@H]2[C@@H]3CN4C[C@H](C)CC[C@H]4[C@H](C)[C@H]3CC[C@@]12O` as the compound, how does the “activity change, negative = inhibition” value read?
A: 5.17% [at 24.7 µM]

Q: With `C=CC(C)(C)c1[nH]cnc1/C=C1\NC(=O)C(C(C)C)NC1=O` (stereo not given) as the compound, how does the “activity change, negative = inhibition” value read?
A: -32.3%

Q: For `COC(=O)c1cc(O)cc(OC)c1Oc1cc(C)cc(O)c1C(=O)O`, which “activity change, negative = inhibition” value is on record?
A: -28.9%

Q: With `CC(=O)O[C@@]12CO[C@@H]1C[C@H](O)[C@@]1(C)C(=O)[C@H](O)C3=C(C)[C@@H](O)C[C@@](O)([C@@H](OC(=O)c4ccccc4)C12)C3(C)C` (stereo not given in full) as the compound, how does the “activity change, negative = inhibition” value read?
A: -6.75%

Q: Which “activity change, negative = inhibition” value does the source give for `O=C(/C=C/c1ccc(O)c(O)c1)c1ccc(O[C@@H]2O[C@H](CO)[C@@H](O)[C@H](O)[C@H]2O)c(O)c1O` here?
A: 22%

Q: With `COc1cc2c(cc1OC)-c1c(OC)c(OC)c(OC)c3ccnc(c13)C2=O` as the compound, how does the “activity change, negative = inhibition” value read?
A: -2.88%

Q: With `COc1cc2c(ccc3c4cc(OC)c(OC)cc4c[n+](C)c23)cc1O` as the compound, how does the “activity change, negative = inhibition” value read?
A: -14.4%

Q: With `COc1cccc2c1C1COC3C4CC(C(=O)O)C(C(C2)N13)N4C` (stereo not given) as the compound, how does the “activity change, negative = inhibition” value read?
A: -31.8%

Q: For `C[C@]12CC[C@H](O)C[C@H]1CC[C@@H]1C2CC[C@]2(C)[C@@H](C3=CC(=O)OC3)[C@@H](O)C[C@]12O` (stereo not given in full), which Potency is on record?
A: 6.31 µM (active)

Q: For `O=C(O)C[C@H](O)C[C@H](O)C=Cc1c(C2CC2)nc2ccccc2c1-c1ccc(F)cc1`, which “activity change, negative = inhibition” value is on record?
A: -26.6%

Q: Which “activity change, negative = inhibition” value does the source give for `COC(/C(C)=C/C=C/C(C)=C/c1coc(C)n1)C(C)C1CC(O)C2(C)OC2C=CC(C)C2CC(CC(=O)O2)CC2OC2C(=O)O1` (stereo not given) here?
A: 6.14%

Q: For `CC(C)(O)CC[C@@H](O)[C@](C)(O)[C@H]1CC[C@@]2(O)C3=CC(=O)[C@@H]4C[C@@H](O)[C@@H](O)C[C@]4(C)[C@@H]3CC[C@]12C`, which “activity change, negative = inhibition” value is on record?
A: 1.21%

Q: Which “activity change, negative = inhibition” value does the source give for `CCCCCOC(=O)Nc1nc(=O)n([C@@H]2O[C@H](C)[C@@H](O)C2O)cc1F` (stereo not given in full) here?
A: -25.9%

Q: Which “activity change, negative = inhibition” value does the source give for `C=CC(C)(C)c1c2occc2c(O)c2ccc(=O)oc12` here?
A: -5.23%

Q: With `C[C@H]([C@@H](O)[C@@H](O)[C@@H](C)C(C)(C)C)[C@H]1CC[C@H]2C3CC[C@H]4C[C@H](OS(=O)(=O)O)[C@@H](OS(=O)(=O)O)C[C@]4(C)[C@H]3CC[C@]12C` (stereo not given in full) as the compound, how does the “activity change, negative = inhibition” value read?
A: -10.7%
